In PubChem BioAssay (Tox21):
“And” between values parts separate entries of the source, which are not always exact repeats. Equal entries are not always repeated. Unmarked numbers belong to inactive results. Inconclusive results are not listed. A call without a number means that no potency is given here. The source made the active and inactive calls. Unless noted, calls follow the shape of the dose curve; as a rule, active = well fitted curve in the direction sought with a large enough effect in the repeat runs; inconclusive = weak or mixed curves; inactive = no such curve, though single readings can be large; an effect the other way counts as inactive or inconclusive.

Legend:
[1] = qHTS assay to identify small molecule antagonists of the estrogen receptor alpha (ER-alpha) signaling pathway using the BG1 cell line in the presence of 0.1 nM 17-beta-estradiol - cell viability counter screen (AID 1259241); also: nearly all actives have a fitted effect of over 40% in size; also: potency is read from the fitted curve at half-maximal effect
Outline: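 Cells were plated and left 24 hr, compounds in DMSO were pinned in, 17beta-estradiol was added to 0.1 nM final, and after 22 hr CellTiter-Fluor reagent was added for 30 min before fluorescence was read.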

[2] = qHTS assay to identify small molecule antagonists of the androgen receptor (AR) signaling pathway using the MDA cell line in the presence of 0.5 nM R1881 - cell viability counter screen (AID 1259242); also: nearly all actives have a fitted effect of over 45% in size; also: potency is read from the fitted curve at half-maximal effect
Outline: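 MDA-kb2 cells (human breast carcinoma, stably carrying MMTV-luciferase reporter) were exposed to compounds with 0.5 nM R1881 (final) for 16 hr at 37C, 0% CO2; viability then read as live-cell protease fluorescence (CellTiter-Fluor, 30 min) in the same wells.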

[3] = qHTS assay to identify small molecule HDAC inhibitors (AID 1259364); also: nearly all actives have a fitted effect of over 45% in size; also: potency is read from the fitted curve at half-maximal effect
Outline: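 Wild-type HCT-116 cells were plated overnight, exposed to compounds for 2 h at 37 °C, then given HDAC-Glo class I/II luminogenic reagent for 30 min at room temperature before luminescence was read.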

[4] = qHTS assay to identify small molecule HDAC inhibitors - cell viability counter screen (AID 1259365); also: series mostly up to about 92 µM; nearly all actives have a fitted effect of over 50% in size
Outline: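 Counter screen in wild-type HCT-116 cells: compounds dissolved in DMSO are pin-transferred onto overnight-plated cells and left 2hr at 37C. ATP-based CellTiter-Glo luminescence then measures viable cells.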

[5] = qHTS assay to identify small molecule agonists of the sonic hedgehog signaling (Shh) pathway - cell viability counter screen (AID 1259366); also: nearly all actives have a fitted effect of over 50% in size; also: potency is read from the fitted curve at half-maximal effect
Outline: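 Cells are plated at 2,000 per well and left 4hr at 37C, 5% CO2 before compound addition. After 23hr of treatment, CellTiter-Fluor reagent is added for 1hr at 37C and fluorescence is measured.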

[6] = qHTS assay to identify small molecule antagonists of the sonic hedgehog signaling (Shh) pathway - cell viability counter screen (AID 1259367); also: nearly all actives have a fitted effect of over 55% in size; also: potency is read from the fitted curve at half-maximal effect
Outline: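 Using CellTiter-Fluor, viability of Gli1-Luc reporter 3T3 cells is read by fluorescence in the wells used for the Shh luciferase assay. Treatment lasts 23 hr with conditioned medium, then reagent 1 hr at 37C.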

[7] = qHTS assay to identify small molecule agonists of the sonic hedgehog signaling (Shh) pathway (AID 1259368; calls by dose curve; also: series mostly up to about 92 µM; nearly all actives have a fitted effect of over 15% in size)
Outline: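 NIH/3T3-derived 3T3Gli1-Luc cells carrying a stably integrated Gli1 response element–firefly luciferase reporter were plated, left 4 hr at 37 C, then given compounds in DMSO for 24 hr. Luminescence was read 30 min after adding luciferase reagent.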

[8] = qHTS assay to identify small molecule antagonists of the sonic hedgehog signaling (Shh) pathway (AID 1259369; calls by dose curve; also: nearly all actives have a fitted effect of over 45% in size; also: potency is read from the fitted curve at half-maximal effect)
Outline: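 NIH/3T3-derived 3T3Gli1-Luc cells with stably integrated Gli1-Luc reporter were preincubated 4hr at 37 C, then given compounds in DMSO plus Shh conditioned medium and incubated 24hr. Firefly luciferase luminescence read after 30min reagent at room temperature.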

[9] = qHTS assay to identify small molecule agonists of the androgen receptor (AR) signaling pathway in the presence of an antagonist - cell viability counter screen (AID 1259379); also: nearly all actives have a fitted effect of over 25% in size; also: potency is read from the fitted curve at half-maximal effect
Outline: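 MDA-kb2 human breast carcinoma cells (stable MMTV-luciferase, AR/GR responsive) were seeded 3,000 cells/well, pre-incubated 5 hr at 37C without CO2, then given 3.0uM nilutamide and compounds at 15 concentrations for 16 hr. Viability was read by CellTiter-Fluor fluorescence.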

[10] = qHTS assay to identify small molecule agonists of the estrogen receptor beta (ER-beta) signaling pathway - cell viability counter screen (AID 1259380); also: nearly all actives have a fitted effect of over 30% in size; also: potency is read from the fitted curve at half-maximal effect
Outline: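 ER-beta-UAS-bla HEK293T cells in medium with 2% charcoal-stripped FBS were preincubated 6 hr at 37C, dosed with compound in DMSO for 16 hr, then after the bla read, CellTiter-Glo was added for 30 min at room temperature; luminescence recorded.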

[11] = qHTS assay to identify small molecule antagonists of the estrogen receptor beta (ER-beta) signaling pathway - cell viability counter screen (AID 1259382); also: nearly all actives have a fitted effect of over 55% in size; also: potency is read from the fitted curve at half-maximal effect
Outline: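 ER-beta-UAS-bla HEK293T cells (2,000/well, 2% charcoal-stripped FBS) were pre-incubated 6 hr at 37C, then given compound plus 1nM final 17-beta-estradiol for 16 hr. Viability was read in the same wells by CellTiter-Glo luminescence after 30 min at room temperature.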

[12] = qHTS assay to identify small molecule agonists or antagonists of the thyroid stimulating hormone receptor (TSHR) signaling pathway - wild type cell line counter screen (AID 1259384; calls by dose curve)
Outline: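 Counter screen in untransfected Hek293: compounds (15-point titration, triplicate) plus phosphodiesterase inhibitor Ro20-1724 added after 18 h plating; 30 min RT. Intracellular cAMP via competitive d2/cryptate immunoassay, 1 h incubation.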

[13] = biological target: Thyrotropin receptor (Homo sapiens) (UniProt P16473); assay: qHTS assay to identify small molecule antagonists of the thyroid stimulating hormone receptor (TSHR) signaling pathway (AID 1259385; calls by dose curve; also: nearly all actives have a fitted effect of over 20% in size)
Thyrotropin receptor (Homo sapiens), sequence (P16473 whole entry, looked up): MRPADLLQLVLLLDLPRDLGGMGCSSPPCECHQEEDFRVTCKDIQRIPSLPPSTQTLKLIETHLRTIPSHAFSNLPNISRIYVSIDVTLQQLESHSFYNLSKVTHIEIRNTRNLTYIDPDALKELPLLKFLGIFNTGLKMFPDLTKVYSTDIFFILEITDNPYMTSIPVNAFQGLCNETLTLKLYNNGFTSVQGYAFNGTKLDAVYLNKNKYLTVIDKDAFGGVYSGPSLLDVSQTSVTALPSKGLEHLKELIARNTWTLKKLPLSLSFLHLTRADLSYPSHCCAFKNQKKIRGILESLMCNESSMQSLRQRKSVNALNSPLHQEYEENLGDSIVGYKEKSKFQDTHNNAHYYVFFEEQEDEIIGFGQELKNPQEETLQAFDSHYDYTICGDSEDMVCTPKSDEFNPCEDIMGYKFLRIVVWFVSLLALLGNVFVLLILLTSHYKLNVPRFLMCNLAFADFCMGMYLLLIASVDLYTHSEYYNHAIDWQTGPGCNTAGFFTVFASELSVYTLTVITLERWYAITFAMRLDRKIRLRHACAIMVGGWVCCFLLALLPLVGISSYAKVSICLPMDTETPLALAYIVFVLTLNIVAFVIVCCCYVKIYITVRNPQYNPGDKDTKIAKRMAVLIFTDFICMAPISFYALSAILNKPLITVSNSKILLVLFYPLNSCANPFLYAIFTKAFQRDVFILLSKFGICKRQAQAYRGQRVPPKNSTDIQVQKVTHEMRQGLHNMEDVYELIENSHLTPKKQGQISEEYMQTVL
Outline: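 Antagonist mode: compound-treated TSHR-expressing HEK293 cells were stimulated with 1.5 ng/mL TSH (final) in presence of Ro20-1724 for 30 min at RT. HTRF cAMP detection after 1 h; each compound tested at 15 concentrations, triplicate.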

[14] = biological target: Estrogen receptor beta (Homo sapiens) (UniProt Q92731); assay: qHTS assay to identify small molecule antagonists of the estrogen receptor beta (ER-beta) signaling pathway (AID 1259378; active = well fitted inhibition curve with a large enough effect in the signal ratio in the repeat runs, not every such curve was filed as active; the % refers to the signal ratio)
Estrogen receptor beta (Homo sapiens), sequence (Q92731 whole entry, looked up, the tested form may be a part): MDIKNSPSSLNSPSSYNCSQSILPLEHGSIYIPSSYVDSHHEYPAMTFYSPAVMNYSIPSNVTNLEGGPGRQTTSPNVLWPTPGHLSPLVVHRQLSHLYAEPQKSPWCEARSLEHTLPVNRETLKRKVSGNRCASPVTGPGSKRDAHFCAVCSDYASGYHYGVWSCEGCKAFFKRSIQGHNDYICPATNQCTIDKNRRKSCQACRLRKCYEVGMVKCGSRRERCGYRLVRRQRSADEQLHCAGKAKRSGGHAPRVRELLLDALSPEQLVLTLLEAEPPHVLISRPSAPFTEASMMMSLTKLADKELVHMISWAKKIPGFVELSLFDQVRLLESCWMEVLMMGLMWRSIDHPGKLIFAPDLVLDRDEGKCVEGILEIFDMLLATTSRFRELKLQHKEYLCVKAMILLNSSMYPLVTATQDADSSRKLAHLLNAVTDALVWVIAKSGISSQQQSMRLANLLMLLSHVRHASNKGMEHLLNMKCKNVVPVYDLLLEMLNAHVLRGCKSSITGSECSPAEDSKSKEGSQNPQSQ
Outline: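 Antagonist mode: compounds added to beta-lactamase reporter HEK293T ER-beta-UAS cells stimulated with E2 (1nM final), 16 hr at 37C. LiveBLAzer B/G FRET substrate, 2 hours room temperature, fluorescence read-out.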

[15] = biological target: Estrogen receptor beta (Homo sapiens) (UniProt Q92731); assay: qHTS assay to identify small molecule agonists of the estrogen receptor beta (ER-beta) signaling pathway (AID 1259377; active = well fitted activation curve with a large enough effect in the signal ratio in the repeat runs, not every such curve was filed as active; the % refers to the signal ratio)
Outline: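 Agonist mode cell assay in GripTite HEK293T cells expressing an ER-beta fusion that drives beta-lactamase from an Upstream Activator Sequence; 16 hr compound exposure at 37C, then 2 h LiveBLAzer B/G FRET substrate at room temperature, fluorescence read-out.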

[16] = qHTS assay to identify small molecule phospholipidosis (PLD) inducers (AID 1259344; active = well fitted curve in the direction sought with a large enough effect; an effect the other way counts as inactive or inconclusive)
Outline: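 Fluorescent phospholipid staining (LipidTOX Red) measured by automated microscopy in fixed HepG2 cells after 24 h treatment; nuclei counterstained with Hoechst 33342; amiodarone as reference inducer.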

[17] = biological target: Estrogen receptor (Homo sapiens) (UniProt P03372); assay: qHTS assay to identify small molecule agonists of the estrogen receptor alpha (ER-alpha) signaling pathway in the presence of an antagonist (AID 1259383; calls by dose curve; also: top concentration of the series differs between compounds; nearly all actives have a fitted effect of over 15% in size)
Estrogen receptor (Homo sapiens), sequence (P03372 whole entry, looked up): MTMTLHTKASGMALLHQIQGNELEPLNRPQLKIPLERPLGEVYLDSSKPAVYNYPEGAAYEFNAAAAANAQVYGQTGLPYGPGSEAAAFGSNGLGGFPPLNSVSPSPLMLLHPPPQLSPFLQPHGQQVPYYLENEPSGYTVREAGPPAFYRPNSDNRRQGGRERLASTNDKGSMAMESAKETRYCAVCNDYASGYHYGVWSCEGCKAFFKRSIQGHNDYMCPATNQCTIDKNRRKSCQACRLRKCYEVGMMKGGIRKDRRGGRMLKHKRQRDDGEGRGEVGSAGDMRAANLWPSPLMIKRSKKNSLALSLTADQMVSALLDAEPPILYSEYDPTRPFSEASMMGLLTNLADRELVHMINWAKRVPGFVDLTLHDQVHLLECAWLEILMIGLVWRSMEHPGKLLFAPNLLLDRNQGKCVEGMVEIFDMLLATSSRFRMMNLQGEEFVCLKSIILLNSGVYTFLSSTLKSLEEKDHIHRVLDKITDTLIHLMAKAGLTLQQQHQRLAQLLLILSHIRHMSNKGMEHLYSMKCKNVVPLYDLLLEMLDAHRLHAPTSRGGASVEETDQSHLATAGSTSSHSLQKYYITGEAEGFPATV
Outline: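 VM7Luc4E2 cells (endogenous full-length ER-alpha, 4×ERE-luciferase) were precultured 5 days in phenol red-free medium with 10% charcoal-stripped FBS, given 10.0nM ICI-182,780 (final), then treated with compounds at 15 concentrations for 22hr at 37C; luminescence read with ONE-Glo.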

SMILES | Potency [1] | Potency [2] | Potency [3] | Potency [4] | Potency [5] | Potency [6] | Potency [7] | Potency [8] | Potency [9] | Potency [10] | Potency [11] | outcome [12] | Potency [13] | Potency [14] | Potency [15] | Potency [16] | Potency [17]
Nc1nc(-c2ccccc2)cs1 | inactive | inactive | 21.6 µM (active) | inactive | inactive | inactive | inactive | inactive | inactive | inactive | inactive | inactive | inactive | – | – | – | –
Sc1nc2ccccc2s1 | inactive | inactive | – | inactive | inactive | – | inactive | 54.5 µM (active) | inactive | inactive | inactive | – | inactive | inactive | – | – | –
CC1(C)CCC[C@]2(C)[C@H]3CCO[C@]3(C)CC[C@@H]12 | inactive | inactive | inactive | inactive | inactive | inactive | inactive | inactive | inactive | inactive | inactive | inactive | inactive | – | – | – | –
O=[N+]([O-])c1ccc(O)cc1C(F)(F)F | 48.6 µM (active) | 27.3 µM (active) | inactive | inactive | inactive | inactive | inactive | inactive | 30.6 µM (active) | inactive | inactive | inactive | inactive | – | inactive | – | –
CCCNCCC | inactive | inactive | inactive | inactive | inactive | inactive | inactive | inactive | inactive | – | inactive | inactive | inactive | – | inactive | – | –
O=C1C(c2[nH]c3ccc(S(=O)(=O)O)cc3c2O)=Nc2ccc(S(=O)(=O)O)cc21 | inactive | inactive | 54.5 µM (active) | – | inactive | inactive | inactive | inactive | – | inactive | inactive | – | – | inactive | – | inactive | –
C/C=C/C=C/COC(=O)C(C)C | inactive | inactive | inactive | inactive | inactive | – | inactive | 30.6 µM (active) | – | inactive | inactive | inactive | inactive | – | inactive | – | –
CCC(C)n1ncn(-c2ccc(N3CCN(c4ccc(OC[C@H]5CO[C@](Cn6cncn6)(c6ccc(Cl)cc6Cl)O5)cc4)CC3)cc2)c1=O (some centres not stated) | inactive | inactive | inactive | inactive | inactive | inactive | inactive | 1.68 µM (active) | inactive | – | inactive | inactive | inactive | – | – | – | inactive
Cc1nc(-c2ccc(Cl)cc2)oc1COC(C)(C)C(=O)O | inactive | inactive | – | inactive | inactive | inactive | inactive | inactive | inactive | – | inactive | inactive | inactive | inactive | inactive | inactive | –
Cc1ccc(-c2ccccc2)cc1 | inactive | inactive | inactive | inactive | inactive | inactive | inactive | inactive | – | – | inactive | inactive | inactive | inactive | inactive | – | –
O=C(O)CCN(C1(C(=O)NO)CCCC1)S(=O)(=O)c1ccc(Oc2ccc(F)cc2)cc1 | inactive | inactive | inactive | inactive | – | inactive | inactive | inactive | inactive | – | inactive | inactive | inactive | – | – | – | –
COc1cccc(OC)c1C(=O)O | inactive | inactive | – | inactive | inactive | inactive | inactive | inactive | inactive | inactive | inactive | inactive | inactive | inactive | – | – | –
CCc1oc2ccccc2c1C(=O)c1cc(I)c(O)c(I)c1 | inactive | inactive | inactive | inactive | inactive | – | inactive | – | – | – | – | inactive | inactive | – | – | inactive | inactive
CCCC(=O)OCCc1ccccc1 | inactive | inactive | inactive | inactive | inactive | inactive | inactive | inactive | – | inactive | inactive | inactive | inactive | inactive | – | – | –
CCOC(=O)c1ccc(C2CCC(NC[C@H](O)COc3ccc(O)c(NS(C)(=O)=O)c3)CC2)cc1 (some centres not stated) | inactive | inactive | inactive | inactive | – | 50.2 µM (active) | inactive | 10 µM (active) | – | 50.2 µM (active) | – | – | – | – | – | – | –
COc1cc(S(=O)(=O)O)c(C)cc1N=Nc1c(O)ccc2cc(S(=O)(=O)O)ccc12 | 21.7 µM (active) | 24.3 µM (active) | inactive | – | 27.3 µM (active) | – | inactive | inactive | 27.3 µM (active) | inactive | inactive | – | – | – | – | – | inactive
CC(=O)[C@H]1CC[C@H]2[C@@H]3CCC4=CC(=O)CC[C@]4(C)[C@H]3CC[C@]12C | inactive | inactive | inactive | inactive | inactive | – | inactive | 9.63 µM (active) and 6.11 µM (active) | – | – | 54.2 µM (active) and 61.1 µM (active) | inactive | – | – | – | – | inactive
